This note sets out measurements from PubChem BioAssay (NCATS).

Experiment [1] in a line: qHTS of pediatric cancer cell lines to identify multiple opportunities for drug repurposing: Primary screen for RD cells (AID 1347104). Further: nearly all actives have a fitted effect of over 55% in size. Further: potency means the concentration at half of the fitted maximal effect. In outline: (§1)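 ATP-based luminescence (CellTiter-Glo) quantifies viability after a 48-hour exposure. Compounds are dosed across 8 or 11 final concentrations; DMSO and 2.3 µM bortezomib serve as controls.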
(In general: qHTS replaces the single test concentration by a dilution series.)

A short description of experiment [2]: qHTS of pediatric cancer cell lines to identify multiple opportunities for drug repurposing: Primary screen for Rh41 cells (AID 1347108). Further: nearly all actives have a fitted effect of over 70% in size. Further: potency means the concentration at half of the fitted maximal effect. In outline: as §1
The nature of experiment [3]: qHTS of pediatric cancer cell lines to identify multiple opportunities for drug repurposing: Primary screen for OHS-50 cells (AID 1347103). Further: nearly all actives have a fitted effect of over 40% in size. Further: potency means the concentration at half of the fitted maximal effect. In outline: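 Cells (500-1,000/well) rested 5 h, then received compounds for 48 h; metabolically active cells were measured by CellTiter-Glo luminescence. Final concentrations spanned up to 46 µM (MIPE, 11-point) or 0.59 nM-46 µM (NPC, 8-point) in primary screens, 11-point in follow-ups.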

Experiment [4] is described as follows: qHTS of pediatric cancer cell lines to identify multiple opportunities for drug repurposing: Primary screen for control Hh wild type fibroblast cells (AID 1347106). Further: nearly all actives have a fitted effect of over 55% in size. Further: potency means the concentration at half of the fitted maximal effect. In outline: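 Viability after 48 h compound treatment at 37C, 500-1,000 cells/well, read as ATP luminescence with CellTiter-Glo. Primary screens used 11-point (MIPE, 0.78 nM-46 µM) or 8-point (NPC, 0.59 nM-46 µM) final concentrations; follow-up screens used 11-point dilutions.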

Experiment [5] is described as follows: qHTS of pediatric cancer cell lines to identify multiple opportunities for drug repurposing: Primary screen for MG 63 (6-TG R) cells (AID 1347105). Further: nearly all actives have a fitted effect of over 50% in size. Further: potency means the concentration at half of the fitted maximal effect. In outline: as §1
The nature of experiment [6]: qHTS of pediatric cancer cell lines to identify multiple opportunities for drug repurposing: Primary screen for Rh30 cells (AID 1347107). Further: series mostly up to about 46 µM; nearly all actives have a fitted effect of over 75% in size. In outline:
(§2)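 Cells (500-1,000/well) in growth media were settled 5 h at 37 degrees C, then given compounds for 48 h. Viability was read as CellTiter-Glo luminescence. Primary runs used MIPE at 11 points (0.78 nM-46 µM) and NPC at 8 points (0.59 nM-46 µM); follow-ups used 11 points.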

Experiment [7] can be described thus: qHTS of pediatric cancer cell lines to identify multiple opportunities for drug repurposing: Primary screen for Rh18 cells (AID 1347102). Further: nearly all actives have a fitted effect of over 65% in size. Further: potency means the concentration at half of the fitted maximal effect. In outline:
as §2

SMILES strings stand for the structures. Inconclusive results are not listed. Activity calls are given as the source filed them. The call rests on the fitted dose curve; in most records, active means well fitted curve in the direction sought with a large enough effect; inconclusive means small, poorly fitted or top-dose-only effect, or another doubt; inactive means no such curve, though single readings can be large; an effect the other way counts as inactive or inconclusive.

With `COc1cc2nccc(Oc3ccc(NC(=O)Nc4cc(C)on4)c(Cl)c3)c2cc1OC`, the Potency was 33.2 µM (active) in experiment [1] and 14.8 µM (active) in experiment [2].

As for `C=CC(=O)Nc1cccc(Sc2nc(Nc3ccc(N4CCN(C)CC4)cc3)ncc2Cl)c1`, the Potency in experiment [3] was 27.3 µM (active). Further, the Potency result in experiment [4] was “inactive”.

For `CN(C(Cc1ccc(OS(=O)(=O)c2cccc3cnccc23)cc1)C(=O)N1CCN(c2ccccc2)CC1)S(=O)(=O)c1cccc2cnccc12` (stereo not drawn), the Potency in experiment [3] was 13.7 µM (active); in experiment [5], 14.8 µM (active). The Potency entry in experiment [6] is “inactive”.

For the molecule `CCCCn1c(=O)n(Cc2ccccc2F)c(=O)c2[nH]c(Cc3ccc(NC(C)=O)cc3)nc21`, the Potency entry in experiment [7] and in experiment [4] was “inactive” in each case. Further, the Potency in experiment [5] was 18.7 µM (active).

`CN(C)N=Nc1nc[nH]c1C(N)=O`: the Potency result in experiment [7], in experiment [1], in experiment [5], in experiment [4] and in experiment [2] was “inactive” each time.

On to `O=C(CCCN1CCN(c2ccc(F)cc2)CC1)NC1c2ccccc2CSc2ccccc21` (stereo not drawn), for which, in experiment [4], the Potency entry is “inactive”.

For the molecule `C[C@@H](N)c1ccc(C(=O)Nc2ccnc3[nH]ccc23)cc1`, the Potency entry in experiment [5], in experiment [4] and in experiment [6] was “inactive” each time.

On to `COc1ccc(CCC(=O)Nc2nc3ccc(Cl)cc3s2)cc1OC`, for which the Potency entry in experiment [7], in experiment [1], in experiment [5] and in experiment [4] was “inactive” throughout.

Take `Cc1c(C(=O)Nc2ccc(N3C[C@@H](C)O[C@@H](C)C3)nc2)cccc1-c1ccc(OC(F)(F)F)cc1`: the Potency was 19.3 µM (active) in experiment [3] and 23.5 µM (active) in experiment [5].

Consider `CO[C@@H]1C(N(C)C(=O)c2ccccc2)C[C@H]2O[C@]1(C)n1c3ccccc3c3c4c(c5c6ccccc6n2c5c31)C(=O)NC4=O` (stereo partly drawn), for which the Potency result in experiment [3], in experiment [6] and in experiment [2] was “inactive” in each case. In addition, the Potency in experiment [5] is 1.48 µM (active).

In the case of `COc1ccc(-c2nc3ccc(C4=NNC(=O)CC4C)cc3[nH]2)cc1` (stereo not drawn), the Potency entry in experiment [5], in experiment [4] and in experiment [6] was “inactive” in each case.

With `Cc1cnc(CNC(=O)c2c(=O)c3ccc(N4CCCN(C)CC4)nc3n3c2sc2ccccc23)cn1`, the Potency result in experiment [3], in experiment [1], in experiment [4] and in experiment [2] was “inactive” each time.

`COc1cc(F)c(C(C)C)cc1-c1ccc(C(F)(F)F)cc1CN1C(=O)O[C@H](c2cc(C(F)(F)F)cc(C(F)(F)F)c2)[C@@H]1C`: the Potency entry in experiment [7], in experiment [1], in experiment [5], in experiment [4] and in experiment [2] was “inactive” in each case.

Turning to `O=C(Nc1cccc(C(F)(F)F)c1)Nc1cc(S(=O)(=O)NC2CC2)ccc1-c1ccsc1`, the Potency result in experiment [7] and in experiment [4] was “inactive” throughout. Besides, in experiment [1], the Potency was 29.6 µM (active).

Take `O=C1CN2Cc3c(ccc(Cl)c3Cl)N=C2N1`: the Potency in experiment [3] is 21.7 µM (active). Also, the Potency entry in experiment [5] is “inactive”.

Consider `CC(C)(O)CC(=O)NCCn1ccc2ncnc(Nc3ccc(Oc4cccc(C(F)(F)F)c4)c(Cl)c3)c21`, for which the Potency was 30.6 µM (active) in experiment [3] and 18.7 µM (active) in experiment [1]. The Potency result in experiment [4] was “inactive”.

For `COc1c(C)c2c(c(O)c1CC=C(C)CCC(=O)O)C(=O)OC2`, the Potency result in experiment [7], in experiment [4], in experiment [6] and in experiment [2] was “inactive” each time.

On to `C[C@@H]1CCO[C@H]2Cn3cc(C(=O)NCc4ccc(F)cc4F)c(=O)c(O)c3C(=O)N12`, for which the Potency result in experiment [5] was “inactive”.

As to `CNC(=O)c1c(-c2ccc(F)cc2)oc2cc(N(CCO)S(C)(=O)=O)c(C3CC3)cc12`, the Potency in experiment [3] was 27.3 µM (active); in experiment [1], 29.6 µM (active); in experiment [2], 18.7 µM (active).

Regarding `CCCCC[C@H](O)C=C[C@H]1[C@H](O)CC(=O)[C@H]1CCCCCCC(=O)O`, the Potency result in experiment [7], in experiment [5], in experiment [4] and in experiment [6] was “inactive” in each case.

As to `CC(=O)NCCC(=O)N[C@@H](CCC(N)=O)C(=O)N[C@@H](CO)C(=O)N[C@@H](CCC(N)=O)C(=O)N[C@@H](CCC(N)=O)C(=O)N[C@H](C(=O)N[C@@H](Cc1ccccc1)C(=O)N[C@]1(C)CCCCCCC=CCCC[C@@](C)(C(=O)N[C@@H](CCC(N)=O)C(=O)N[C@@H](CC(N)=O)C(N)=O)NC(=O)[C@H](CC(C)C)NC(=O)[C@H](CC(C)C)NC(=O)[C@@H](CCCNC(=N)N)NC(=O)[C@H](Cc2c[nH]c3ccccc23)NC(=O)[C@H](CC(C)C)NC(=O)[C@H](CC(N)=O)NC1=O)[C@H](C)O`, the Potency result in experiment [7], in experiment [5] and in experiment [4] was “inactive” in each case. Moreover, in experiment [2], the Potency was 18.7 µM (active).

With `CCC(=O)N1CCN(c2ccc(-n3c(=O)ccc4cnc5ccc(-c6cnc7ccccc7c6)cc5c43)cc2C(F)(F)F)CC1`, the Potency was 0.0432 µM (active) in experiment [3] and 0.0743 µM (active) in experiment [2]. The Potency result in experiment [6] was “inactive”.

As for `CN(C)c1ccccc1CN1CCCN(Cc2ccccc2N(C)C)C1c1ccncc1`, the Potency in experiment [3] was 27.3 µM (active); in experiment [1] it was 26.4 µM (active). Besides, the Potency result in experiment [5], in experiment [4] and in experiment [6] was “inactive” each time.

Take `Cc1ccc(C2=Nc3ccc(Cl)cc3OC2)cc1`: the Potency entry in experiment [3], in experiment [5] and in experiment [4] was “inactive” throughout.

For `CO[C@H]1/C=C\O[C@@]2(C)Oc3c(C)c(O)c4c(O)c(c5c(nc6cc(C)ccn65)c4c3C2=O)NC(=O)C(C)=CC=C[C@H](C)[C@H](O)[C@@H](C)[C@@H](O)[C@@H](C)[C@H](OC(C)=O)[C@H]1C`, the Potency result in experiment [1], in experiment [5], in experiment [4] and in experiment [2] was “inactive” throughout.

Regarding `C[C@]12CC[C@@H]3c4ccc(O)cc4CC[C@H]3[C@H]1[C@@H](O)[C@@H](O)[C@H]2O`, the Potency entry in experiment [7] and in experiment [6] was “inactive” throughout.

For the molecule `Cc1ccc(NC(=O)Nc2cc(C(F)(F)F)ccc2F)cc1Nc1ccc2c(c1)NC(=O)C2=Cc1ccc[nH]1`, the Potency in experiment [1] and in experiment [5] was 18.7 µM (active) each time. Also, the Potency entry in experiment [4] is “inactive”.

Take `Cc1ccc2c(c1)C(=O)[C@]1(O)CCN(c3ccccc3)C1=N2`: the Potency result in experiment [4] is “inactive”.

In the case of `COc1cc([C@H]2Oc3cc([C@H]4Oc5cc(O)cc(O)c5C(=O)[C@H]4O)ccc3O[C@H]2CO)ccc1O`, in experiment [3], the Potency result was “inactive”.

For `CNC(=O)c1cc(COc2nnc(Nc3ccc(Cl)cc3)c3ccoc23)ccn1`, the Potency in experiment [5] was 23.5 µM (active).

Regarding `NCc1c[nH]c(=S)n1[C@H]1CCc2c(F)cc(F)cc2C1`, the Potency in experiment [7] is 16.6 µM (active); in experiment [1] it was 33.2 µM (active).

On to `COC(=O)Nc1ccc(-c2nc(N3CCOCC3)c3cnn(C4CCN(C(=O)OC)CC4)c3n2)cc1`, for which the Potency was 6.62 µM (active) in experiment [7]; 1.66 µM (active) in experiment [1]; 0.469 µM (active) in experiment [5]; 0.0209 µM (active) in experiment [4]; 1.32 µM (active) in experiment [2]. Moreover, the Potency entry in experiment [6] was “inactive”.

For `CCOC(=O)c1c(CSc2ccccc2)n(C)c2cc(Br)c(O)c(CN(C)C)c12`, the Potency entry in experiment [5] and in experiment [4] was “inactive” each time.
